Screening results from PubChem.
RmlCD inh 1536 – M. tuberculosis RmlC/RmlD coupled enzyme inhibitors, primary screen, biochemical, compound mixtures, 384-well, from 1536-well plates | RmlC+RmlD coupled enzyme assay, percent inhibition; primary screen in compound mixtures | inhibition, % at 3.6 µM | 160,000 tested, 0.03% active; in the data active = inhibition mostly above about 34%, no sharp cut-off
Numbers without * were called inactive. This is one part of a sample in which hits are shown more often than they occur.

SMILES	RmlCD inh 1536
COc1ccc(-c2ccnc3c(C#N)cnn23)cc1	44.3*
COC(=O)c1sccc1NC(=O)C1CCCCC1C(=O)O (centres undefined)	11.3
COC(=O)Cc1c(C)c2ccc(OC(=O)c3ccco3)cc2oc1=O	83.0*
CCn1c(-c2ccco2)nc2ccccc21	-1.9
N#C/C(=C\c1cccnc1)c1nc2ccccc2[nH]1	14.3
COc1ccc2cc3cc(C(=O)NCCCN4CCOCC4)oc3nc2c1	51.0*
CC(=NCCN1CCN(C(C)=C2C(=O)c3ccccc3C2=O)CC1)C1=C(O)CC(C)(C)CC1=O	6.5
O=C(COC(=O)c1cnc(Cl)c(Cl)c1)Nc1ccc(S(=O)(=O)N2CCCC2)cc1	6.3
COc1ccc2cc3cc(C(=O)NCCN4CCN(Cc5ccccc5)CC4)oc3nc2c1	14.2
COCCCn1c(=N)c(C(=O)NCC2CCCO2)cc2c(=O)n3ccccc3nc21 (centres undefined)	-0.4
O=C(c1cc(COc2c(F)cccc2F)on1)N1CCc2ccccc2C1	6.5
COc1ccc(-c2nc(CN(CC3CCC(=O)N3)C(C)C)c(C)o2)c(C)c1C (centres undefined)	-2.6
CSc1ncc(Cl)c(C(=O)Nc2ccccc2Br)n1	6.1
O=c1oc2c(CN3CCOCC3)c(O)ccc2c2c1CCCC2	44.3*
CN(c1ccc(OCC(=O)OCC(=O)NCc2ccco2)cc1)S(=O)(=O)c1ccc2ccccc2c1	7.1
Cc1ccc2c(c1)c1ncnc(N3CCOCC3)c1n2C	96.5*
CC(=O)Nc1sc(N/N=C/c2ccc(N(C)C)cc2)nc1-c1ccc(C)cc1	63.6*
COc1cc(C(=O)N2CCc3ccccc32)ccc1OCc1c(C)noc1C	-9.2
CN(C)Cc1c(O)ccc2c3c(c(=O)oc12)CCCCC3	20.6
CN(CCOc1ccccc1)S(=O)(=O)c1ccc2oc3ccccc3c2c1	3.5
COC(=O)Cc1c(C)c2ccc(OC(C)C)cc2oc1=O	-9.3
Cc1ccc(C(=O)NCC(=O)N/N=C/c2sccc2C)cc1[N+](=O)[O-]	-10.7
COc1ccc(C(=O)NCC(=O)OCC(=O)Nc2cccc(S(=O)(=O)N3CCCC3)c2)cc1	-6.7
Cc1cccc(N(Cc2cc3ccccc3[nH]c2=O)S(=O)(=O)c2ccccc2)c1	-5.6
Cc1ccc(S(=O)(=O)NCCC(=O)Nc2ccc(Cl)c(Cl)c2)cc1	-6.9
SMILES	RmlCD inh 1536
Cc1cccn2c(=O)c3cc(C(=O)NCCc4ccccc4)c(=N)n(CCCn4ccnc4)c3nc12	11.5
O=C(N/N=C/c1ccc(N2CCOCC2)cc1)c1ccccc1OCCOc1ccccc1	-1.6
COc1cccc(/C=N/NC(=O)c2cc3c(OC)cccc3[nH]2)c1OC	-6.5
Cc1cccc(N=Nc2cnc(N)s2)c1	8.8
CCOc1cc(/C=N\Nc2nc(-c3ccc(C)cc3)c(NC(C)=O)s2)ccc1O	-4.1
O=C(CN1C(=O)NC2(CCCCC2)C1=O)NCc1ccc2c(c1)OCO2	0.4
COc1ccc(-c2ccnc3nc(N4CCN(c5ccccc5)CC4)nn23)cc1	-1.6
Cc1cc(C)c(NC(N)=S)c(C)c1	10.7
COCCCn1c(=N)c(C(=O)NCC2CCCO2)cc2c(=O)n3cccc(C)c3nc21 (centres undefined)	-3.9
COc1ccc(/C=N/Nc2nc(-c3ccc(C)cc3)c(NC(C)=O)s2)cc1OC	5.3
Cc1cc(C)c(NC(=O)COc2ccccc2C(=O)Nc2ccc3c(c2)oc2ccccc23)c(C)c1	98.7*
CCCCSCCCNC(=O)Nc1ccc(CC)cc1	-9.9
c1ccc(-c2ccccc2OCCCCN2CCCCCC2)cc1	17.5
N#C/C(=C/c1ccncc1)c1nc2ccccc2s1	-6.3
CC(C)[C@@H](N)C(=O)N/N=C/c1ccc2ncccc2c1	-1.8
Cc1cc(C)c2c(N)c(C(=O)N/N=C/c3cccs3)sc2n1	54.9*
COc1cc(/C=C(\C#N)c2nc3ccccc3s2)ccc1OCC(=O)Nc1ccccc1	3.6
O=C(Nc1nccs1)c1cc(-c2ccco2)nc2ccccc12	7.7
CCC1CO/C(=C(\C(Cl)=C(Cl)Cl)[N+](=O)[O-])N1 (centres undefined)	-12.7
N#C/C(=C\c1ccncc1)c1nc2ccccc2[nH]1	34.5*
CCOC(=O)C1(CCc2ccccc2)CCN(C(=O)c2cnc(C)cn2)CC1	-9.3
COc1ccccc1NC(=O)COc1ccccc1C(=O)Nc1ccccc1	-9.6
